High-throughput results from PubChem.
Methyltransferases – Primary Screen for Target Class Profiling of Small Molecule Inhibitors of Methyltransferases; AID 1745853, 2022; 3.9% of 25,000 active; calls only at 40 µM; purified enzyme, MTase-Glo SAH luminescence; hits give low values; call rule not given here
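Each enzyme was reacted with SAM and its substrate, with compounds tested once at 40 uM; SAH formed was read by MTase-Glo luminescence.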
An asterisk follows results filed as active; i = inactive; + = active, no number; ! = not active in a repeat. The sample as a whole holds a higher share of hits than the screen did. % is set by controls: 0 for no effect and ±100 for the full control effect.

SMILES	Methyltransferases
CCCSCCCNC(=O)c1cc2n(n1)CC(C)(C(=O)NC1CCCCC1)N(C)C2=O (configuration not stated)	i
CC1CCN(S(=O)(=O)c2ccc3c(c2)oc(=O)n3CC(=O)N2CCN(c3ccccc3F)CC2)CC1	i
CCCn1c(=O)c2ccc(C(=O)NC(C)C)cc2n2c(SCC(=O)Nc3ccc(CC)cc3)nnc12	i
CC1CCN(CCCNC(=O)CCc2nnc3n(Cc4ccccc4Cl)c(=O)c4ccccc4n23)CC1	+
Cc1cc(C)cc(NS(=O)(=O)c2cc3c(cc2Cl)n(C)c(=O)n3C)c1	i
COc1cc(C(=O)NC2CCN(C)CC2)ccc1Nc1ncc2c(n1)N(C1CCCC1)CC(F)(F)C(=O)N2C	+
CC1(C(=O)NCc2ccc(F)cc2)Cn2cnc(C(=O)Nc3ccc4c(c3)OCCO4)c2C(=O)N1C1CC1 (configuration not stated)	i
c1ccc2c(c1)OCC(CCn1ccnc1-c1cc3n(n1)CCNC3)O2 (configuration not stated)	i
CCOC(=O)c1cc2n(n1)CC(C)(C(=O)NCCCOC)N(c1cc(C)cc(C)c1)C2=O (configuration not stated)	i
CCOc1ccc(N2C(=O)c3cc(C(=O)OC)nn3CC2(C)C(=O)NC2CCCCC2)cc1 (configuration not stated)	i
CNCCC(c1cccs1)c1ccc(O)c2ccccc12 (configuration not stated)	+
CC(C)CNC(=O)c1ccc2c(=O)n(CC(C)C)c3nn(Cc4cccc(Cl)c4)c(=O)n3c2c1	i
CCOC(=O)c1cnc2ccc(-c3cncc(NS(=O)(=O)c4ccccc4)c3)cn12	+
CC1(C(=O)NC2CCCCC2)Cn2c(cc3occc32)C(=O)N1CCN1CCCCCC1 (configuration not stated)	i
Cc1noc(C)c1-c1cnc(Nc2ccc(F)c(Cl)c2)c2c1CCO2	i
O=C(CCc1nnc2n(Cc3ccc(F)cc3)c(=O)c3ccccc3n12)N1CCN(c2ccc(F)cc2)CC1	i
CC(C)CCNC(=O)C1(C)Cn2c(cc3ccccc32)C(=O)N1CCC(C)C (configuration not stated)	i
COC(=O)c1ncn2c1C(=O)N(Cc1ccccc1)C(C)(C(=O)NC1CCCCCC1)C2 (configuration not stated)	i
CCN(CC)Cc1ccc2cc(COC(=O)Nc3ccc(C(=O)NO)cc3)ccc2c1	+!
COc1ccc(-c2n[nH]n3c2nc(=O)c2ccc(C(=O)NCCc4ccc(Cl)cc4)cc23)cc1	i
CC(C)(O)/C=C1/C(=O)C(C)(C)C(=O)C(C)(C)C1(O)O[C@@H]1O[C@H](COC(=O)c2cc(O)c(O)c(O)c2)[C@@H](O)[C@H](O)[C@H]1O (some centres not stated)	+
Cn1c(=O)n(C)c2cc(S(=O)(=O)Nc3ccc(F)c(F)c3)ccc21	i
CC1CC(=O)C2=C(O1)OC1(C)CCC3C(C)(C)C=CC(=O)C3(C)C1C2 (configuration not stated)	+
O=C(Nc1ccc(Cl)cc1)c1nc(Nc2ccccc2)c2ccccc2n1	i
CC(C)n1nnc2cc(S(=O)(=O)N(C)CC(=O)N3CCN(c4ccccn4)CC3)ccc21	i
SMILES	Methyltransferases
COCCOc1ccnc(-c2noc([C@@H]3CCCN3Cc3ccncc3)n2)c1	i
O=C(O[C@@H]1O[C@H](CO)[C@@H](O)[C@H](O)[C@H]1O)c1ccccc1	i
Cc1ccc(Cn2c(=O)c3ccc(C(=O)NC4CCCC4)cc3n3c(=O)n(Cc4ccccc4)nc23)cc1	i
COc1cccc(OC)c1-c1nc(C(=O)N[C@@H](CC(C)C)C(=O)O)cn1-c1ccnc2cc(Cl)ccc12	i
Cc1cnc(CC2CCN(C(=O)Nc3ccc4c(c3)OCCO4)C2)n1C1CC1 (configuration not stated)	i
CCCCN1C(=O)c2cc(C(=O)Nc3c(C)cccc3CC)nn2CC1(C)C(=O)NC1CCCC1 (configuration not stated)	i
COC(=O)c1ccc(OC)cc1O[C@@H]1O[C@H](CO[C@@H]2OC[C@@H](O)[C@H](O)[C@H]2O)[C@@H](O)[C@H](O)[C@H]1O	i
Cc1cc2c(cc3n2CC(C)(C(=O)NC2CCCCCCC2)N(Cc2cccc(F)c2)C3=O)o1 (configuration not stated)	i
COc1ccc(NC(=O)CCc2nnc3n(CCc4ccccc4)c(=O)c4ccccc4n23)cc1OC	i
COC(=O)c1ncn2c1C(=O)N(Cc1ccc(OC)c(OC)c1)C(C)(C(=O)NC1CCCCC1)C2 (configuration not stated)	i
CCC1CCCCN1CCCN1C(=O)c2cc3occc3n2CC1(C)C(=O)NC1CCC(C)CC1 (configuration not stated)	i
COc1ccc2cc3n(c2c1)CC(C)(C(=O)NC1CCCC1)N(Cc1ccccc1Cl)C3=O (configuration not stated)	i
CC1(C(=O)NC2CCCCCC2)Cn2c(cc3ccccc32)C(=O)N1Cc1cccnc1 (configuration not stated)	i
CCCSc1nc(N[C@@H]2C[C@H]2c2ccc(F)c(F)c2)c2nnn([C@@H]3C[C@H](OCCO)[C@@H](O)[C@H]3O)c2n1	+
Cn1c(=O)c2ccc(C(=O)NC3CCCC3)cc2n2c(=O)n(CC(=O)NCc3ccc(Cl)cc3)nc12	i
Cc1cc2[nH]c(=O)[nH]c2cc1S(=O)(=O)Nc1ccccc1	i
O=C(CCc1nnc2n(CCc3ccccc3)c(=O)c3ccccc3n12)NCc1ccccc1Cl	i
Cc1ccccc1Sc1ccc(/C=C2\SC(=S)NC2=O)cc1[N+](=O)[O-]	+
C=Cc1ccc(Cn2nc3n(C)c(=O)c4ccc(C(=O)NC5CCCC5)cc4n3c2=O)cc1	i
CC(C)n1cc(-c2ccc(Oc3ccccc3)cc2)c2c(N)ncnc21	+
Cc1cc2c(cc1Cl)N(C(=O)Nc1ccnc3ccccc13)CC2	+
CC1(C)CC[C@]2(C(=O)O[C@@H]3O[C@H](CO)[C@@H](O)[C@H](O)[C@H]3O)CC[C@]3(C)C(=CCC4[C@@]5(C)C[C@@H](O)[C@H](O)[C@@](C)(CO)C5CC[C@]43C)C2[C@@H]1O (some centres not stated)	+
Cc1ccc(Cn2c(=O)c3ccccc3n3c(SCC(=O)Nc4ccc(F)cc4F)nnc23)cc1	i
COc1ccccc1CCNC(=O)c1cc2n(n1)CC(C)(C(=O)NCc1ccccc1)N(C)C2=O (configuration not stated)	i
Cc1cc2[nH]c(=O)[nH]c2cc1S(=O)(=O)NCCc1ccc(Cl)cc1	i
SMILES	Methyltransferases
Oc1ccc([C@@H]2Oc3ccc(O)cc3[C@@H]3CCC[C@@H]32)cc1	i
Cc1ccsc1C(=O)N1CCN(c2cc(-c3cccs3)[nH]n2)CC1	i
Cc1nn(-c2ccccc2)c(C)c1/C=N/N1CCN(Cc2ccccc2)CC1	i
CN1C(=O)c2cc(C(=O)NCc3cccs3)nn2CC1(C)C(=O)NCc1ccc(F)cc1 (configuration not stated)	i
C=C1C(=O)OC2C(OC(=O)C=C(C)C)C(C)=C3C(=O)C=C(C)C3C(O)C12 (configuration not stated)	+
O=C(CCc1nnc2n(Cc3ccccc3)c(=O)c3ccccc3n12)NCc1ccccc1	i
Cc1nn2c(SCC(=O)Nc3ccc(C(C)C)cc3)nnc2[nH]c1=O	i
Cn1cncc1CNC(=O)c1nc(-c2cccc(N3CCOCC3)c2)cc2c1ccn2C	i
